In PubChem BioAssay (NCI):
The panel holds about 79,000 compounds, 15% with a hit somewhere; the sample as a whole holds those more often. Active and inactive are the calls of the source. No stated cut-off is given here; in the data, active means growth inhibition above about 70%; inactive means the rest.

Key:
[1] = NCI Yeast Anticancer Drug Screen. Data for the rad52 strain (AID 147);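 further: 0% = growth of vehicle-treated control cultures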; details: S. cerevisiae rad52 mutant growth inhibition, hits give high values
Summary of the method: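 Genetically altered yeast (DNA damage repair defect) treated with compound; inhibition calculated relative to vehicle.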

[2] = NCI Yeast Anticancer Drug Screen. Data for the wt1 strain (AID 149);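 further: 0% = growth of vehicle-treated wt1 cultures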; details: S. cerevisiae wt1 strain (SPY 50644) growth inhibition, hits give high values
Summary of the method: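 Each compound is tested on wt1 yeast and the loss of growth versus vehicle gives the inhibition value.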

[3] = NCI Yeast Anticancer Drug Screen. Data for the rad50EPP+ strain (AID 151);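 further: 0% = growth of vehicle-treated control cultures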; details: S. cerevisiae rad50 mutant strain, hits give high values
Summary of the method: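 Strain rad50EPP+; compound exposure; % growth inhibition vs vehicle.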

[4] = NCI Yeast Anticancer Drug Screen. Data for the mgt1 strain (AID 153); details: S. cerevisiae mgt1 mutant growth inhibition, hits give high values
Summary of the method: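 Read-out: yeast growth inhibition vs vehicle control. Strain mgt1, drawn from a panel altered in DNA damage repair or cell cycle control.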

[5] = NCI Yeast Anticancer Drug Screen. Data for the rad50 strain (AID 155);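 further: 0% = growth of vehicle-only cultures of the same strain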; details: S. cerevisiae rad50 strain growth inhibition, hits give high values
Summary of the method: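 Vehicle-treated cultures provide the reference for the growth inhibition reported for compound-exposed, repair-deficient yeast.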

[6] = NCI Yeast Anticancer Drug Screen. Data for the mec2-1 strain (AID 157); details: S. cerevisiae mec2-1 strain, hits give high values
Summary of the method: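 Cells of the genetically defined mec2-1 yeast strain are incubated with test compound. Inhibition of growth is calculated against vehicle-treated controls.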

[7] = NCI Yeast Anticancer Drug Screen. Data for the rad14 strain (AID 159);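 further: 0% = growth of vehicle-treated control cultures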; details: S. cerevisiae rad14 strain growth inhibition, hits give high values
Summary of the method: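 Inhibition of growth is reported for a repair-deficient yeast mutant following compound treatment, calculated relative to cultures that received vehicle.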

[8] = NCI Yeast Anticancer Drug Screen. Data for the sgs1 mgt1 strain (AID 161);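 further: 0% = growth of cultures given vehicle only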; details: S. cerevisiae sgs1 mgt1 strain, hits give high values
Summary of the method: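 Inhibition of yeast growth, normalised to vehicle-treated controls, is reported for a strain bearing genetic alterations in DNA damage repair.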

[9] = NCI Yeast Anticancer Drug Screen. Data for the CLN2oe strain (AID 163);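 further: 0% = growth of vehicle-only control cultures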; details: S. cerevisiae CLN2oe strain, hits give high values
Summary of the method: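 Strain altered in cell-cycle control, incubated with compound; growth compared to solvent-treated controls.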

[10] = NCI Yeast Anticancer Drug Screen. Data for the cln2 rad14 strain (AID 165);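 further: 0% = growth equal to vehicle treated cultures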; details: S. cerevisiae cln2 rad14 strain, hits give high values
Summary of the method: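 The screen exposed genetically defined yeast (cln2 rad14) to test compounds and scored growth inhibition relative to vehicle-treated controls.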

[11] = NCI Yeast Anticancer Drug Screen. Data for the bub3 strain (AID 167); details: S. cerevisiae bub3 mutant strain, hits give high values
Summary of the method: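 Mutant yeast screening strain plus compound; vehicle-treated cultures serve as the 0% inhibition reference.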

[12] = NCI Yeast Anticancer Drug Screen. Data for the wt2 strain (AID 169); details: S. cerevisiae wt2 strain growth inhibition, hits give high values
Summary of the method: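 Steps: yeast strain treated with compound; growth recorded; inhibition calculated relative to cultures given vehicle alone.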

[13] = NCI Yeast Anticancer Drug Screen. Data for the mlh1 strain (AID 171);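 further: 0% = growth of vehicle-treated control cultures of the same strain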; details: S. cerevisiae mlh1 strain growth inhibition, hits give high values
Summary of the method: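 Yeast screen: mutant strain plus compound, growth scored against vehicle control wells.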

[14] = NCI Yeast Anticancer Drug Screen. Data for the sgs1 strain (AID 173);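 further: 0% = growth of vehicle-only control cultures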; details: S. cerevisiae sgs1 mutant, hits give high values
Summary of the method: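 Inhibition of yeast growth served as the measure. The mutant strain was treated with each compound, and growth was normalised to cultures receiving vehicle alone.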

[15] = NCI Yeast Anticancer Drug Screen. Data for the mlh1 rad18 strain (AID 175); details: S. cerevisiae mlh1 rad18 strain growth inhibition, hits give high values
Summary of the method: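 Compound-treated yeast growth, normalised to vehicle controls. Strain bears defined DNA repair mutations.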

[16] = NCI Yeast Anticancer Drug Screen. Data for the rad18 strain (AID 177); details: S. cerevisiae rad18 mutant growth inhibition, hits give high values
Summary of the method: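 Inhibition values reflect reduced yeast growth compared with vehicle-treated controls, using a strain engineered with a DNA damage repair defect.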

[17] = at 5.0 µM (retest, dose inferred, filed as 0.5)
[18] = at 50.0 µM (retest, dose inferred, filed as 5.0)

Measured: growth inhibition

O=C(/C=C/c1cccc(Br)c1)c1cccs1
active: [1]; at 11.0 µM 74% | [1]; at 33.0 µM 97% | [1]; at 100.0 µM 94% | [2]; at 33.0 µM 98% | [2]; at 100.0 µM 95% | [3]; at 33.0 µM 82% | [3]; at 100.0 µM 85% | [4]; at 11.0 µM 85% | [4]; at 33.0 µM 97% | [4]; at 100.0 µM 92% | [5]; at 11.0 µM 83% | [5]; at 33.0 µM 97% | [5]; [18] 96% | [5]; at 50.0 µM 88.2% | [5]; at 100.0 µM 91% | [6]; at 11.0 µM 75% | [6]; at 33.0 µM 99% | [6]; [18] 98% | [6]; at 50.0 µM 91.5% | [6]; at 100.0 µM 96% | [7]; at 11.0 µM 81% | [7]; at 33.0 µM 96% | [7]; at 100.0 µM 92% | [8]; [18] 96% | [8]; at 50.0 µM 91.8% | [9]; at 11.0 µM 84% | [9]; at 33.0 µM 98% | [9]; at 100.0 µM 96% | [10]; [18] 97% | [11]; at 11.0 µM 94% | [11]; at 33.0 µM 98% | [11]; [18] 98% | [11]; at 50.0 µM 90.8% | [11]; at 100.0 µM 96% | [12]; at 33.0 µM 98% | [12]; at 100.0 µM 95% | [13]; at 11.0 µM 89% | [13]; at 33.0 µM 97% | [13]; at 100.0 µM 95% | [14]; at 11.0 µM 78% | [14]; at 33.0 µM 98% | [14]; at 100.0 µM 94% | [15]; [18] 95% | [15]; at 50.0 µM 87.9% | [16]; at 11.0 µM 91% | [16]; at 33.0 µM 97% | [16]; at 100.0 µM 93%
inactive: [1]; at 1.2 µM -32% | [1]; at 3.7 µM -12% | [2]; at 1.2 µM -15% | [2]; at 3.7 µM -5% | [2]; at 11.0 µM 61% | [3]; at 1.2 µM -9% | [3]; at 3.7 µM -5% | [3]; at 11.0 µM 29% | [4]; at 1.2 µM -1% | [4]; at 3.7 µM 13% | [5]; at 1.2 µM 6% | [5]; at 3.7 µM 10% | [5]; [17] 8% | [6]; at 1.2 µM -16% | [6]; at 3.7 µM 4% | [6]; [17] -9% | [7]; at 1.2 µM -2% | [7]; at 3.7 µM 5% | [8]; [17] 16% | [9]; at 1.2 µM 9% | [9]; at 3.7 µM 10% | [10]; [17] 11% | [10]; at 50.0 µM 46.5% | [11]; at 1.2 µM 30% | [11]; at 3.7 µM 45% | [11]; [17] 36% | [12]; at 1.2 µM -24% | [12]; at 3.7 µM -16% | [12]; at 11.0 µM 67% | [13]; at 1.2 µM 9% | [13]; at 3.7 µM 25% | [14]; at 1.2 µM -17% | [14]; at 3.7 µM 0% | [15]; [17] 21% | [16]; at 1.2 µM 4% | [16]; at 3.7 µM 26%
